# Bioassay records deposited in PubChem by National Center for Advancing Translational Sciences (NCATS).
# Shown are actives, neighbours in structure and some others; about 10% of the full set was active somewhere.
# GPT2 inhibitor = inhibitors of human GPT2 alanine aminotransferase. Q8TD30. 0.25% of 100,000 active. Recombinant GPT2, coupled pyruvate oxidase/HRP Amplex Red fluorescence. Potency, µM (doses to about 57.7 µM), actives largely listed as inhibitors; note: nearly all actives have a fitted effect of over 60% in size
#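 Inhibition is scored from Amplex Red fluorescence generated when pyruvate oxidase and HRP act on pyruvate released by GPT2. Reactions contain 10ng/uL enzyme, 250uM a-KG and 2mM L-alanine and run 30 min at room temperature.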
# Luciferase inh = blocks purified firefly luciferase enzyme activity; purified P. pyralis luciferase, luminescence, biochemical; 2.5% of 76,000 active; P08659; Potency, µM (doses to about 115 µM), most hits filed as inhibitors; AID 1347043; note: nearly all actives have a fitted effect of over 65% in size
#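 FLuc 10nM, D-luciferin 10uM, ATP 10uM, Mg acetate 10mM, Tris acetate pH 7.5, Tween/BSA; cpd qHTS; enzyme added last; CCD luminescence.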
# NIH3T3 tox = kills NIH 3T3 cells | NIH 3T3 viability, CellTiter-Glo ATP luminescence, 48-72 h | Potency, µM (doses to about 96.7 µM), usual class: inhibitors | 4.3% of 94,000 active | AID 1345082; note: nearly all actives have a fitted effect of over 55% in size
#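 First NIH 3T3 cells are plated at 400 cells/well; next compound is pinned in; then plates incubate 48 or 72 hr at 37 °C; finally CellTiter-Glo is added and luminescence read after 10 min.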
# NPR1 antag = blocks ANP-stimulated signaling of human Npr1 receptor. HEK293 hNpr1 GloSensor cGMP, ANP-stimulated luminescence. Potency, µM (highest dose often 46.3 µM), most hits filed as inhibitors. 1.6% of 76,000 active; calls by dose curve; note: nearly all actives have a fitted effect of over 60% in size
# Target sequence (P16066 whole entry, looked up): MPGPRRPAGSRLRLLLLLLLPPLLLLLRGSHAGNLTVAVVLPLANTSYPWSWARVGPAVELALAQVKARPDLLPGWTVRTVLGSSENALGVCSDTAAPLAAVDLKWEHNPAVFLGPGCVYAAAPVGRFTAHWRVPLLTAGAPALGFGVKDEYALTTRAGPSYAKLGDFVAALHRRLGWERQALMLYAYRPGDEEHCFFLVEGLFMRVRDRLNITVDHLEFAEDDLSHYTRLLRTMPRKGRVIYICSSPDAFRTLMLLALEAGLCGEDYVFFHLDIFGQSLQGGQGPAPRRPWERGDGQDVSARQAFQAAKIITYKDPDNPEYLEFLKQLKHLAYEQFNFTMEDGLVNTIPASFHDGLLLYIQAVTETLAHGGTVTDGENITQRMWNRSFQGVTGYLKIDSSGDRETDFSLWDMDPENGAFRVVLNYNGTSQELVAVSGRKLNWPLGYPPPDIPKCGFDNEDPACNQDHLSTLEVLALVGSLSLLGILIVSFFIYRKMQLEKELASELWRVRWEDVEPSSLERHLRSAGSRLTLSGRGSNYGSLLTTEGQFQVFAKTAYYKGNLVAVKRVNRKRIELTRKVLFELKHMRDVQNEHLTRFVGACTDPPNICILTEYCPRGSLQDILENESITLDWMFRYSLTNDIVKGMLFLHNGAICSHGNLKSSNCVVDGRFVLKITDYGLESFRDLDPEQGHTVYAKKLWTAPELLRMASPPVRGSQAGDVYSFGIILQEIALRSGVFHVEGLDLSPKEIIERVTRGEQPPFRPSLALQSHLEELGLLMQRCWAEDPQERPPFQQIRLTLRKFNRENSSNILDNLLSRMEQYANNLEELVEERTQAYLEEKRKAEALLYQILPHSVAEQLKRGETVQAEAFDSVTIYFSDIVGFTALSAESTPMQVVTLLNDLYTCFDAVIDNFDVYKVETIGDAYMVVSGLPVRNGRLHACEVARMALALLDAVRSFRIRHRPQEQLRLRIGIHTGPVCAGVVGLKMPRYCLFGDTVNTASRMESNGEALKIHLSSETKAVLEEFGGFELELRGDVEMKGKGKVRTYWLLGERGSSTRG
#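 HEK293 cells stably expressing human Npr1 and cGMP GloSensor pGS-40F, loaded 2 h with 2% GloSensor reagent, given compound 30 min at room temperature. Luminescence read before and 20 min after 0.1 nM hNppA.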
# HEK293 tox = HEK 293 cell cytotoxicity; 6.6% of 94,000 active; HEK 293 viability, ATP luminescence (CellTiter-Glo), 48-72 h; Potency, µM (series often up to 115 µM), hits mostly inhibitors; note: nearly all actives have a fitted effect of over 60% in size
#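 HEK 293 seeded at 250 cells/well receive compound via pintool. After 48 or 72 hr at 37 degree Celsius, 5% CO2 and 95% humidity, CellTiter-Glo is dispensed and luminescence read following 10 min at room temperature.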
# Numbers stand for hits; . = inactive; ? = inconclusive; / = no result given; [ ] = dose if it differs, or a comment. Unless noted, calls come from the whole dose curve; as a rule, active = well fitted curve in the direction sought with a large enough effect; inconclusive = small, poorly fitted or top-dose-only effect, or another doubt; inactive = no such curve, though single readings can be large; an effect the other way counts as inactive or inconclusive.
SMILES,GPT2 inhibitor,Luciferase inh,NIH3T3 tox,NPR1 antag,HEK293 tox
O=C(c1ccccc1)N1CCCC(c2nc(C3CCOCC3)no2)C1 (stereo not drawn),.,.,.,.,.
OC(c1nc(Nc2ccc(Cl)c(C(F)(F)F)c2)n[nH]1)C1CC1 (stereo not drawn),.,?,50µM,?,56µM
COc1cccc(CNC[C@H]2O[C@H](Cc3cc(CN4CCOCC4)on3)CC[C@@H]2O)c1,.,.,.,.,.
CCCNC(=O)N1CCCCCNC(=O)CC1c1ccccc1 (stereo not drawn),.,.,.,.,.
O=S(=O)(c1ccc(F)cc1)N1CCC2(CC1)CC(OCC1CC1)CCO2 (stereo not drawn),.,.,?,.,?
CCOC(=O)C1(Cc2ccccc2Cl)CCNCC1,.,.,?,.,?
CN(C)S(=O)(=O)N1CCC(Oc2ccc(C(=O)NCCc3ccncc3)cc2)CC1,.,.,?,.,?
CCn1nc(CC(C)C)cc1C(=O)N(C)Cc1cccc(-n2cccn2)c1,.,.,?,.,50µM
COc1ccc(CN2CCC3(CC2)CC(c2cccc(C(F)(F)F)c2)=NO3)cc1,.,.,?,.,50.1µM
O=C(Cc1c[nH]c2ncc(-c3ccccc3)cc12)NCCCn1ccnc1,.,.,?,.,.
COCc1ncc(CN2CCC(c3[nH]ncc3-c3ccccc3C)CC2)cn1,.[11.5 µM],.,.,.,.
COc1ccc2[nH]c3c(c2c1)CCNC31CCN(C(=O)c2ccc(C)nc2)CC1,.,.,.,.,79.4µM
CN1C[C@@H](NC(=O)c2cnccn2)C[C@H]1c1nc(-c2ccc(OC(F)(F)F)cc2)no1,?,.,?,.,89µM
CN(C)Cc1cc(C[C@@H]2C[C@H](NCc3ccccc3O)C2(C)C)no1,.,.,?,.,56.2µM
COc1cccc(C2CCN(Cc3cn(-c4ccccc4)nn3)C2)c1OC (stereo not drawn),.,.,?,.,79.4µM
Cc1cc(C)cc(C(=O)NC2CCCN(c3cc(-c4ccc(F)cc4)[nH]n3)C2)c1 (stereo not drawn),.,.,?,.,44.7µM
CNC(=O)c1cc(C2CC2)nc2c1c(C1CCN([S+](=O)([O-])c3cccs3)C1)nn2C (stereo not drawn),/,/,.,/,.
COCC(=O)N[C@H]1C[C@@H](Cc2cc(-c3ccc(OC)cc3)on2)C1(C)C,?,?,56µM,.,35µM
Cn1cc(-c2cnc3[nH]cc(CC(=O)NCc4cccc(F)c4)c3c2)cn1,.,.,25.1µM,.,?
COc1ccc(Cn2c(=O)c(C(=O)N3CCN([S+](=O)([O-])c4ccc(C)cc4)CC3)nc3cccnc32)cc1,.,/,.,/,.
CCc1cccc(-n2nnnc2N2CCN(C(=O)Nc3ccc(C)c(F)c3)C(C)C2)c1 (stereo not drawn),.,/,?,/,?
COc1ccc(Cn2c(C3CCN(C(=O)Cc4ccc(Cl)cc4)CC3)n[nH]c2=O)cc1,.,.,35µM,.,?
Cc1nnc2ccc(N3CCOCC3)nn12,.,.,.,.,.
CCc1nc2c(c(-c3ccc(Cl)cc3)n1)CCN(Cc1ccc(C(F)(F)F)cc1)CC2,.,.,.,.,50µM
Cc1ccccc1N1CCN(C(=O)c2cc3cn(C4CC4)cc3s2)CC1,?,.,?,.,79µM
SMILES,GPT2 inhibitor,Luciferase inh,NIH3T3 tox,NPR1 antag,HEK293 tox
O=C(c1ccc2nc[nH]c2c1)N1CCCN(c2cc(-c3ccc(Br)cc3)[nH]n2)CC1,.,.,.,.,?
Cc1ccc(C(=O)N2CCCCCCNC(=O)[C@@H]3C[C@@H](c4nc(Cc5ccccc5)no4)C[C@@H]32)s1,.,.,?,.,79.4µM
O=C(C[C@@H]1CCNC[C@@H]1Cc1cc(-c2ccc(F)cc2)on1)NCc1ccccc1,.,.,112µM,.,100µM
Cc1nc(C)n(CCCNC(=O)C2CCN(C(=O)C3CCC3)CC2)n1,.,.,.,.,.
O=C1NCCCN1C1CCN(Cc2cccc(C(F)(F)F)c2)CC1,.,.,.,.,.
Cc1ccc(-c2noc([C@@H]3C[C@@H](O)CN3Cc3ncc[nH]3)n2)cc1F,.,25.1µM,?,.,?
